Results as given in the supplement of paper PMC9262897, “Low-cost anti-mycobacterial drug discovery using engineered E. coli” (Nature Communications, 2022).
Counter-ions that a name gives are not always drawn. ± gives the standard deviation of the averaged measurements.

test system: E. coli TESEC Alr+ wild-type control; assay: growth (OD600 after 10 h); higher = more growth (less inhibition); conditions: compound 0.1 mM; raw OD600 reference: median of DMSO wells 0.49, cell-free background 0.052
Procedure: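 TESEC Mtb Alr E. coli (ΔaraC ΔtolC ΔentC Δalr ΔdadX, arabinose-inducible Mtb Alr) or the Alr+ wild-type control strain, grown in defined M9-fructose medium without D-alanine in 96-well plates with Prestwick library compounds at 0.1 mM and 1% DMSO. Low Alr induction is 0.1 µM arabinose and high induction is 10 mM arabinose.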

SMILES | growth
Nc1cc(C(Cl)=C(Cl)Cl)c(S(N)(=O)=O)cc1S(N)(=O)=O [Clorsulon] | 0.53 ± 0.0087
Clc1cc(Cl)c(OCC#CI)cc1Cl [Haloprogin] | 0.195 ± 0.037
OC(Cn1cncn1)(Cn1cncn1)c1ccc(F)cc1F [Fluconazole] | 0.505 ± 0.049
NC[C@@H]1O[C@@H](O[C@H]2[C@H](O)[C@@H](O[C@H]3O[C@H](CO)[C@@H](O)[C@H](N)[C@H]3O)[C@H](N)C[C@@H]2N)[C@@H](O)[C@H](O)[C@H]1O [Kanamycin A sulfate] | 0.495 ± 0.032
CC(C)(C)C(=O)OCOC(=O)[C@@H]1N2C(=O)[C@@H](NC(=O)[C@H](N)c3ccccc3)[C@H]2SC1(C)C [Pivampicillin] | 0.555 ± 0.11
CC(C)(Oc1ccc(C2CC2(Cl)Cl)cc1)C(=O)O (stereo not given) [Ciprofibrate] | 0.515 ± 0.079
COc1ccc(-c2ccc3cc(C(=O)O)ccc3c2)cc1C12CC3CC(CC(C3)C1)C2 [Adapalene] | 0.483 ± 0.01
NC(=O)N/N=C/c1ccc([N+](=O)[O-])o1 [Nitrofural] | 0.0529 ± 0.0016
CC(=O)NC[C@H]1CN(c2ccc(N3CCOCC3)c(F)c2)C(=O)O1 [Linezolid] | 0.0669 ± 0.00098
CCOc1ccc(NC(C)=O)cc1 [Phenacetin] | 0.506 ± 0.071
CCC1(C)CC(=O)NC1=O (stereo not given) [Ethosuximide] | 0.436 ± 0.043
O=C1NCC2(CCN(CCc3ccccc3)CC2)O1 [Fenspiride hydrochloride] | 0.487 ± 0.054
OC(CCN1CCCC1)(c1ccccc1)C1CCCCC1 (stereo not given) [Procyclidine hydrochloride] | 0.573 ± 0.041
CC(C)/N=c1\cc2n(-c3ccc(Cl)cc3)c3ccccc3nc-2cc1Nc1ccc(Cl)cc1 [Clofazimine] | 0.154 ± 0.012
CO[C@@]1(NC(=O)C(C(=O)O)c2ccc(O)cc2)C(=O)N2C(C(=O)O)=C(CSc3nnnn3C)CO[C@@H]21 (stereo not given in full) [Moxalactam disodium salt] | 0.04587 ± 5.8e-05
Cn1ccnc1S [Methimazole] | 0.57 ± 0.026
COc1ccc(-c2ccc(=N)n(CCCC(=O)O)n2)cc1 [Gabazine bromide] | 0.599 ± 0.11
NCc1ccc(S(N)(=O)=O)cc1 [Mafenide hydrochloride] | 0.418 ± 0.046
NC(=O)c1ccc[n+]([C@@H]2O[C@H](COP(=O)([O-])OP(=O)(O)OC[C@H]3O[C@@H](n4cnc5c(N)ncnc54)[C@H](O)[C@@H]3O)[C@@H](O)[C@H]2O)c1 [Nadide] | 0.564 ± 0.14
C[C@H]1O[C@@H](O[C@H]2[C@@H](O)C[C@H](O[C@H]3[C@@H](O)C[C@H](O[C@H]4CC[C@@]5(C)[C@H](CC[C@@H]6[C@@H]5C[C@@H](O)[C@]5(C)[C@@H](C7=CC(=O)OC7)CC[C@]65O)C4)O[C@@H]3C)O[C@@H]2C)C[C@H](O)[C@@H]1O [Digoxin] | 0.617 ± 0.038

SMILES | growth
Cc1cc(=O)n(-c2ccccc2)n1C [Antipyrine] | 0.474 ± 0.062
O=C(CCCCCCC(=O)Nc1ccccc1)NO [Vorinostat] | 0.495 ± 0.099
C[C@H](N[C@@H](CCc1ccccc1)C(=O)O)C(=O)N1CCC[C@H]1C(=O)O [Enalaprilat dihydrate] | 0.638 ± 0.025
Clc1ccc(C(Cn2ccnc2)OCc2c(Cl)cccc2Cl)c(Cl)c1 (stereo not given) [Isoconazole] | 0.0722 ± 0.023
CC1COc2c(N3CCN(C)CC3)c(F)cc3c(=O)c(C(=O)O)cn1c23 (stereo not given) [Ofloxacin] | 0.0509 ± 0.00059
CC1CCc2cc(F)cc3c(=O)c(C(=O)O)cn1c23 (stereo not given) [Flumequine] | 0.0527 ± 0.00046
COC(=O)[C@H]1[C@H]2C[C@@H]3c4[nH]c5cc(OC)ccc5c4CCN3C[C@H]2C[C@@H](OC(=O)c2cc(OC)c(OC)c(OC)c2)[C@@H]1OC [Reserpine] | 0.467 ± 0.014
COc1ccc(CN(CCN(C)C)c2ccccn2)cc1 [Pyrilamine maleate] | 0.528 ± 0.077
C#C[C@]1(OC(C)=O)CC[C@H]2[C@@H]3CCC4=C[C@@H](OC(C)=O)CC[C@@H]4[C@H]3CC[C@@]21C [Ethynodiol diacetate] | 0.4 ± 0.018
CCn1cc(C(=O)O)c(=O)c2cnc(N3CCNCC3)nc21 [Pipemidic acid] | 0.158 ± 0.008
CCN1CCN(C(=O)N[C@@H](C(=O)N[C@@H]2C(=O)N3[C@@H]2SC(C)(C)[C@@H]3C(=O)O)c2ccccc2)C(=O)C1=O [Piperacillin sodium salt] | 0.508 ± 0.061
CN(CCOc1ccc(NS(C)(=O)=O)cc1)CCc1ccc(NS(C)(=O)=O)cc1 [Dofetilide] | 0.589 ± 0.053
CCCCNc1ccc(C(=O)OCCOCCOCCOCCOCCOCCOCCOCCOCCOC)cc1 [Benzonatate] | 0.444 ± 0.033
Nc1nc(NC2CC2)c2ncn([C@H]3C=C[C@@H](CO)C3)c2n1 [Abacavir Sulfate] | 0.612 ± 0.095
O=C(O)CCc1nc(-c2ccccc2)c(-c2ccccc2)o1 [Oxaprozin] | 0.381 ± 0.039
CCC(=O)O[C@]1(C(=O)CCl)[C@@H](C)C[C@H]2[C@@H]3CCC4=CC(=O)C=C[C@]4(C)[C@@]3(F)[C@@H](O)C[C@@]21C [Clobetasol propionate] | 0.326 ± 0.017
Oc1c(Cl)cc(Cl)c(Cl)c1Cc1c(O)c(Cl)cc(Cl)c1Cl [Hexachlorophene] | 0.05693 ± 0.00042
CC(C)NCC(O)c1ccc2ccccc2c1 (stereo not given) [Pronethalol hydrochloride] | 0.473 ± 0.048
CCC(=O)OCC(=O)[C@@]1(OC(=O)CC)[C@H](C)C[C@H]2[C@H]3[C@H]([C@@H](O)C[C@@]21C)[C@@]1(C)C=CC(=O)C=C1C[C@H]3Cl [Alclometasone dipropionate] | 0.492 ± 0.04
CCC(C)(C)C(=O)O[C@H]1C[C@@H](C)C=C2C=C[C@H](C)[C@H](CC[C@@H]3C[C@@H](O)CC(=O)O3)[C@H]21 [Simvastatin] | 0.311 ± 0.016
